Measured values reported in PubChem BioAssay AID463173 (ICCB-Longwood Screening Facility, Harvard Medical School, 2010).
Among all 52,000 compounds or so, about 4,300 (8.3%) were called active. No stated cut-off is given here; in the data, active means survival mostly below about 52% (no sharp cut-off); inactive means mostly above about 56%. The sample as a whole holds a higher share of actives than the screen did.

Tested on: DeltatarO mutant
Assay: growth inhibition of S. aureus wild type versus tarO mutant, primary screen, teichoic acid synthesis inhibitors, RN4220, OD600 (AID 463173)
Conditions: OD600, 18 h, active compounds read low, screened at 18.75 µg/mL (by protocol)

| SMILES | survival |
| --- | --- |
| Cc1ccc(S(=O)(=O)Nc2ccc3nc(-c4ccc(F)cc4)oc3c2)cc1 | 11% (active) |
| CCC1=Nc2cc(C(=O)NCc3ccc(C)cc3)ccc2Sc2ccc(C)cc21 | 78% (inactive) |
| COC(=O)c1ccc(C2c3c(-c4ccccc4O)n[nH]c3C(=O)N2Cc2cccnc2)cc1 (stereo unspecified) | 72% (inactive) |
| CCN1CCN(c2cc(C)c3cc(NC(=O)/C=C/c4cccc(OC)c4OC)ccc3n2)CC1 | 43% (active) |
| Cc1ccc(-c2nn3c(=O)cc(CN4CCN(C(=O)c5ccc(C(C)(C)C)cc5)CC4)nc3s2)cc1 | 67% (inactive) |
| Cc1ccc(-n2nc(C(=O)N3CCN(c4cccc(C(F)(F)F)c4)CC3)c3c4ccccc4n(C)c3c2=O)cc1 | 95% (inactive) |
| Cc1ccc2c(=O)cc(C(=O)Nc3nnc(C)s3)oc2c1 | 76% (inactive) |
| Cc1ccc2nc3c(cc(C#N)c(=O)n3-c3nnc(SCc4ccc(F)cc4)s3)c(=O)n2c1 | 72% (inactive) |
| O=C(O)CNC(=O)c1sc2ccccc2c1Cl | 84% (inactive) |
| CCCCN(CCCNC(=O)c1c(C)oc2nc[nH]c(=O)c12)Cc1ccccc1 | 53% (active) |
| CCn1c2c(c(=O)n3ncc(C(=O)N4CCN(c5ccc(C(C)=O)cc5)CC4)c13)CN(Cc1ccc(OC)cc1)CC2 | 126% (inactive) |
| CCOc1ccc(NC(=O)CN(Cc2ccccc2)S(=O)(=O)c2ccc(Cl)cc2)cc1 | 78% (inactive) |
| CC(=O)c1ccc(N2CCN(S(=O)(=O)c3ccc(-c4cc(C)no4)s3)CC2)cc1 | -5% (active) |
| CCOC(=O)CSc1nnc(COc2cccc(C)c2)o1 | 42% (active) |
| CCC(=O)N1CCc2cc(CNC(=O)c3ccc(F)cc3)ccc21 | 73% (inactive) |
| COC(=O)c1c(NC(=O)COc2cccc(C(F)(F)F)c2)sc2c1CCCC2 | 49% (inactive) |
| CC(C)CN(CCCNC(=O)c1cc(-c2ccc(Br)s2)nc2ccccc12)CC(C)C | 91% (inactive) |
| Cc1cc(C)n(-c2nc3ccccc3nc2N2CCN(c3cccc(C)c3C)CC2)n1 | -6% (active) |
| O=C1CC(c2nnc(Cc3c(F)cccc3Cl)o2)CN1c1ccccc1 (stereo unspecified) | 129% (inactive) |
| CCCN(CCC)C(=O)Cn1nnc2sc(-c3ccccc3)cc2c1=O | 70% (inactive) |
| CCCC(=O)Nc1cccc(-c2cn3c(C)csc3n2)c1 | -5% (active) |

| SMILES | survival |
| --- | --- |
| CCOc1ccc(NC(=O)Cn2cc(C(=O)c3ccc(CC)cc3)c(=O)c3cc4c(cc32)OCO4)cc1 | 86% (inactive) |
| CCCCCn1c(CCCNC(=O)c2cccc(C)c2)nc2ccccc21 | 51% (inactive) |
| CN(C)c1ccc(-c2nc3ccccn3c2NC2CCCC2)cc1 | 83% (inactive) |
| Cc1ccccc1Nc1c(-c2ccc(Cl)cc2)nc2c(C)cccn12 | 69% (inactive) |
| Cc1nn(C)c(C)c1CCNC(=O)Nc1cccc(Cl)c1C | 67% (inactive) |
| CCc1nn2c(-c3ccco3)ccnc2c1-c1ccc(F)cc1 | 81% (inactive) |
| CCCCOC(=O)c1ccc(NC(=O)c2ccc3c(c2)CCN3S(C)(=O)=O)cc1 | 96% (inactive) |
| Cc1cccc(NC(=O)COc2ccc3oc4c(c3c2)CCCC4)c1 | 40% (active) |
| CCc1nnc2c(Nc3ccccc3Br)nc3ccccc3n12 | 93% (inactive) |
| COc1ccc(-c2[nH]c(-c3cccc(OC)c3)nc2SCC(=O)Nc2ccc3c(c2)OCO3)cc1 | 55% (inactive) |
| CCOc1nc(-c2ccccc2)ccc1-c1noc(-c2ccc(C)cc2)n1 | 110% (inactive) |
| O=C(CN1C(=O)CCSc2ccccc21)Nc1ccc(C(F)(F)F)cc1 | 111% (inactive) |
| O=C(Cc1ccccc1)Nc1sc2c(c1C(=O)Nc1ccc(Br)cc1)CCCC2 | 57% (active) |
| Cc1ccc2c(c1)C(c1ccccc1)N(C(=O)Cc1ccc(F)cc1)CC(=O)N2 (stereo unspecified) | 55% (inactive) |
| Clc1cccc(N2CCN(c3nc4ccccc4n4cnnc34)CC2)c1 | 62% (inactive) |
| CC(C(=O)N1CCCC1)N1CCN(c2ccc(F)cc2)CC1 (stereo unspecified) | 87% (inactive) |
| COc1ccc(C(=O)CN2CCC(N3CCCCC3)CC2)cc1 | 92% (inactive) |
| CCOC(=O)c1c(C)[nH]c(C)c1S(=O)(=O)N(C)CC(=O)Nc1cc(Cl)ccc1OC | 117% (inactive) |
| CN(C)c1ccc(C(CNC(=O)c2ccccc2F)N2CCc3ccccc32)cc1 (stereo unspecified) | 105% (inactive) |
| Cc1nn(CCCC(=O)Nc2cc(C(F)(F)F)ccc2Cl)c(=O)c2c1sc1ccccc12 | 78% (inactive) |
| COc1cc([N+](=O)[O-])ccc1NC(=O)N1CCC2(CC1)Nc1cc(F)ccc1-n1cccc12 | 46% (active) |

| SMILES | survival |
| --- | --- |
| CCN(C(=O)c1cc2c(=O)oc3ccccc3c2s1)c1cccc(C(F)(F)F)c1 | 145% (inactive) |
| O=C(Nc1ccc(F)cc1)c1cccc(N2CCCS2(=O)=O)c1 | 70% (inactive) |
| CCc1ccc(S(=O)(=O)NCCc2csc3nc(-c4ccccc4)nn23)s1 | 109% (inactive) |
| CC(=O)N1c2ccccc2C(=O)C1N1CCN(c2ccccc2)CC1 (stereo unspecified) | 85% (inactive) |
| CCOc1ccc2c(c1)c(=O)c(S(=O)(=O)c1ccccc1)cn2CC(=O)Nc1ccccc1OC | 70% (inactive) |
| COc1cc2c(cc1NC(=O)COc1ccc(Cl)cc1)oc1ccccc12 | 46% (active) |
| COc1cccc2c1cc1c(=O)n(CC(=O)N3CCN(c4ccc(F)cc4)CC3)nc(C)n12 | 87% (inactive) |
| CCOc1c(CC2C(=O)Nc3ccc(Br)cc32)cccc1OC (stereo unspecified) | 102% (inactive) |
| CCN(CC)S(=O)(=O)c1cccc2nsnc12 | 79% (inactive) |
| CCN(CC)S(=O)(=O)c1ccc2c(c1)nc(CN(C)C(=O)Nc1ccc(C)c(Cl)c1)n2C | 86% (inactive) |
| CCOC(=O)c1ccc2c(c1)N(CC(=O)Nc1ccc(C)cc1C)C(=O)c1ccccc1S2 | 112% (inactive) |
| CCc1nn(CC(=O)NC(C)CC)c(=O)c2cc3c(OC)cccc3n12 (stereo unspecified) | 128% (inactive) |
| COC(=O)c1cc2oc3ccccc3c2n1Cc1ccccc1Cl | 72% (inactive) |
| COc1cc2ccccc2cc1C(=O)Nc1ccc2oc(-c3ccc(F)cc3Cl)nc2c1 | 59% (inactive) |
| CCOc1ccc(CNCc2c(C(=O)O)n(Cc3ccc(C)cc3)c3cc(C)ccc23)cc1 | 12% (active) |
| Cc1ccc2oc(=O)n(CCNC(=O)Nc3ccc(C)c(F)c3)c2c1 | 108% (inactive) |
| CCC(=O)OCCN1C(=O)c2ccccc2C1=O | 91% (inactive) |
| COc1cc(Cl)c(C)cc1NC(=O)c1sc2nc3n(c(=O)c2c1C)CCCCC3 | 52% (inactive) |
| COC(=O)CSc1nc2sc3c(c2c(=O)n1-c1ccc(C)cc1)CC(C(C)C)OC3 (stereo unspecified) | 61% (inactive) |
